These results are taken from PubChem BioAssay AID1259373 (The Scripps Research Institute Molecular Screening Center, 2018).

As usually defined, the IC50 is the concentration that inhibits the measured activity by half.

Some of the results follow. Calls of active or inactive are those of the source. No rule for the calls is given here.

The nature of this experiment: AlphaScreen optical interference compounds, dose response, counter-screen, biochemical, HTS (AID 1259373). The settings on record: AlphaScreen optical interference counterscreen, cell-free. A general note: Alpha assays give light when donor and acceptor beads are brought close together.
For the molecule `CCOc1ccccc1N1CCN(Cc2cc(OC)c(O)c([N+](=O)[O-])c2)CC1`, the IC50 is > 6.48 µM (inactive).

For the molecule `O=C(Nc1ccc(-c2ccncc2)c(C(F)(F)F)c1)C1COc2ccccc2O1` (centres undefined), the IC50 was > 6.48 µM (inactive).

`Cc1ccc(NC(=O)COC(=O)CCC(=O)Nc2sc3c(c2C(N)=O)CCC3)cc1F`: the IC50 is > 6.95 µM (inactive).

`O=C(Cc1cccs1)N/N=C\C=C\c1ccco1`: the IC50 is > 6.48 µM (inactive).

Consider `COc1ccc2c(c1)CC(C(=O)Nc1ccc(-c3cn[nH]c3)cc1OCc1ccccc1)CO2` (centres undefined), for which the IC50 was > 6.48 µM (inactive).

For the molecule `CCc1ccc(NC(=O)CS(=O)CC(=O)NCCCc2ccccc2)cc1` (centres undefined), the IC50 is > 6.48 µM (inactive).

For `C[C@@H](OCc1ccccc1)[C@@H]1NC(=O)[C@H]2CN(C(=O)Nc3cccc(F)c3)CCN2C1=O`, the IC50 was > 6.48 µM (inactive).

For `C/C(N)=C(/C#N)C(=O)COC(=O)c1c2c(nc3ccccc13)/C(=C/c1ccco1)CC2`, the IC50 is > 6.27 µM (inactive).

Take `COc1cc(N2CCOCC2)ccc1Nc1cc(Nc2ccccc2-n2cccn2)c(C(F)(F)F)cn1`: the IC50 is > 6.48 µM (inactive).

Regarding `COc1ccc2c(c1)CC(C(=O)Nc1ccc(-c3cn[nH]c3)cc1OCC(N)=O)CO2` (centres undefined), the IC50 was > 6.48 µM (inactive).

With `CC[C@@H]1NC(=O)[C@H]2CN(C(=O)NCc3ccccc3)CCN2C1=O`, the IC50 was > 6.48 µM (inactive).

Regarding `COc1ccc2c(c1)CC(c1nc(Nc3ccc4cnccc4c3)c3ccccc3n1)CO2` (centres undefined), the IC50 was > 6.48 µM (inactive).

As to `c1cc2c(cc1CNc1nc(Nc3ccc(N4CCOCC4)cc3)c3ncn(C4CCCCC4)c3n1)OCO2`, the IC50 was > 6.62 µM (inactive).

In the case of `NC(=O)COC(=O)/C=C/c1ccc(I)o1`, the IC50 is > 7.27 µM (inactive).
